This is an account of results in ChEMBL document CHEMBL3433997, “St. Jude Leishmania screening dataset” (2016).

Each structure is given as a SMILES string.

What all share (type): functional
Test [1] deals with Solute carrier family 2, facilitated glucose transporter member 1 (Homo sapiens) (UniProt P11166). The experiment in a line: ST_JUDE_LEISH: Cytotoxicity at 2uM final concentration against transgenic Leishmania Mexicana promastigotes LmGLUT1 that are glucose transport deficient and complemented with the human glucose transporter GLUT1. Activity is measured by DNA content using SYBR green in vitro.
Solute carrier family 2, facilitated glucose transporter member 1 (Homo sapiens), sequence (P11166 whole entry): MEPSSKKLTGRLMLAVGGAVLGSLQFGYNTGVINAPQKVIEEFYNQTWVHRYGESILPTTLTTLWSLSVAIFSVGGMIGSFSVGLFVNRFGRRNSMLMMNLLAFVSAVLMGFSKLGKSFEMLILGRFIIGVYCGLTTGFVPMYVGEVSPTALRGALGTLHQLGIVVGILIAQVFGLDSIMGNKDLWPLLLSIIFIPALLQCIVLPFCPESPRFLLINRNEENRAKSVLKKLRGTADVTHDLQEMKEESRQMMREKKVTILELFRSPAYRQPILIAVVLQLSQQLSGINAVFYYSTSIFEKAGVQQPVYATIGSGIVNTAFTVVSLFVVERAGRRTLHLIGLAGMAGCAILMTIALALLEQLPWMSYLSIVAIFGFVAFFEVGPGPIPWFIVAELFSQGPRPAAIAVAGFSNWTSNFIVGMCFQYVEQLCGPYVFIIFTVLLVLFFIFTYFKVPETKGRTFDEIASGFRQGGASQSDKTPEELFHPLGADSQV

In test [2] the target is Hexose transporter 1 (Plasmodium falciparum) (UniProt O97467). The experiment in a line: ST_JUDE_LEISH: Cytotoxicity at 2uM final concentration against transgenic Leishmania Mexicana promastigotes LmPfHT that are glucose transport deficient and complemented with the Plasmodium falciparum hexose transporter. Activity is measured by DNA content using SYBR green in vitro.
For test [3], the target named is Glucose transporter (Leishmania mexicana) (UniProt O61059). The experiment in a line: ST_JUDE_LEISH: Cytotoxicity at 2uM final concentration against transgenic Leishmania Mexicana promastigotes LmGT2 that are glucose transport deficient and complemented with the L. Mexicana glucose transporter 2. Activity is measured by DNA content using SYBR green in vitro.

In the case of `COc1ccc(CCNc2ccnc3cc(Cl)ccc23)cc1OC`, the inhibition in test [1] is 2.61%; in test [2], 2.36%; in test [3] it was 0.21%.
Consider `Cn1cc(CCNc2ccnc(NCCc3coc4ccccc34)n2)c2ccccc21`, for which the inhibition amounted to 8.67% in test [1], 6.89% in test [2] and 2.14% in test [3].
The matching figures for `O=C(NCc1cccc(C(F)(F)F)c1)c1ccc(-c2nc3cc(F)c(F)cc3[nH]2)cc1`: 1.11%, -2.13% and 4.61%.
Turning to `Cc1n[nH]c2ccc(-c3cc(OC[C@@H](N)Cc4ccccc4)cnc3-c3ccc(OCc4cccc(F)c4)cc3)cc12`, the inhibition in test [1] was -0.24%; in test [2] it was 0.68%; in test [3] it was -0.73%.
Take `CC1CN(c2ccc(C(=O)NCC3CC3)cc2NC(=O)OCc2ccccc2)CC(C)O1` (stereo not given): the inhibition in test [1] was 0.19%; in test [2], 0.86%; in test [3], -0.78%.
For the molecule `O=C(C=Cc1ccc(Cl)c(Cl)c1)NCCCCCN1CCCC(CCCNC(=O)c2cccs2)C1` (stereo not given), the inhibition came out at 6.06% in test [1], 3.58% in test [2] and 5.16% in test [3].
Take `Cc1cccc2nc(-c3ccc(-c4ccc(NC(=O)Nc5ccc(Cl)cc5)cc4)s3)[nH]c12`: the inhibition in test [1] was 1.01%; in test [2], 1.2%; in test [3], 0.32%.
Turning to `CN(C)c1ccc(-c2csc(C(=O)NCC3CCN(Cc4cccc(C(F)(F)F)c4)C3)c2)cc1` (stereo not given), the figures for the inhibition in test [1], in test [2] and in test [3] were 7.22%, 6.1% and 9.26%, respectively.
In the case of `CCN(CC)CCN(CCN(CC)CC)c1ccc(-c2nc3cc(Cl)c(Cl)cc3[nH]2)cc1`, the inhibition in test [1] turned out to be 15.8%; in test [2] it was 16.3%; in test [3], 7.03%.
The like results for `CCN(CC)CCN(Cc1ccc(-c2ccc(C(F)(F)F)s2)cc1)C(=O)Cn1c(CCc2cccc(F)c2F)nc(=O)c2ccccc21` were, in that order, 1.5%, 2.39% and 2.57%.
Consider `Cc1cc2[nH]c(-c3ccc(C(=O)NCCCN4CCN(c5cccc(Cl)c5)CC4)s3)nc2cc1Cl`, for which the inhibition stood at 3.07% in test [1], 3.29% in test [2] and 2.02% in test [3].
With `N#Cc1ccc(-c2cnc3ccc(NCc4ccc(S(N)(=O)=O)cc4)nn23)cc1`, the inhibition in test [1] came out at 2.42%; in test [2] it was 1.16%; in test [3] it was 0.38%.
Regarding `Cc1cccc2nc(-c3ccc(-c4cccc(CN5CCC(CO)CC5)c4)s3)[nH]c12`, the inhibition worked out at 1.48% in test [1], 0.4% in test [2] and 1.75% in test [3].
The like results for `CC(=O)Nc1nc(C(=O)Nc2cccc(-c3cccc(-c4nc5ccccc5[nH]4)c3)c2)cs1` were, in that order, 12%, 15.6% and 6.57%.
As to `CCN(CC)C(=O)C1CCCN(c2cc(C)nc(Nc3ccc(Cl)cc3)n2)C1` (stereo not given), the inhibition in test [1] was determined as 0.86%; in test [2], 1.03%; in test [3] it was 0.51%.
On to `COc1ccc(C2CC(c3cccs3)=NN2C(=O)CNc2ccccc2F)cc1OC` (stereo not given), for which the inhibition is 2.69% in test [1], 1.72% in test [2] and 2.76% in test [3].
With `COc1cc(C(=O)NCCCN2CCN(c3cccc(Cl)c3)CC2)ccc1-c1cc2cc(Cl)c(Cl)cc2[nH]1`, the values for the inhibition in test [1], in test [2] and in test [3] were 4.57%, 4.17% and 3.53%, respectively.
As to `O=C(N[C@@H](Cc1ccccc1)C(=O)NCc1cccc(C(F)(F)F)c1)c1ccc(O)c(-c2ccc(Cl)c(Cl)c2)c1`, the inhibition in test [1] was 3.7%; in test [2] it was 0.97%; in test [3] it was -2.02%.
The like results for `CN1CCN(c2ccc3nccc(CCN4CCC(NCc5ccc6c(n5)NC(=O)CO6)CC4)c3n2)CC1` were, in that order, -0.03%, -0.01% and -0.12%.
Turning to `CCCCN(CCCC)CC(O)c1cc(-c2ccc(Cl)cc2)nc2c(Cl)cc(Cl)cc12` (stereo not given), the inhibition came out at 6.76% in test [1], 7.36% in test [2] and 4.19% in test [3].
Consider `Cc1nc(N)nc(N)c1-c1ccc(Br)c(Br)c1`, for which the inhibition in test [1] is 4.47%; in test [2], 4.38%; in test [3], 3.4%.
As for `CC(C)(CNC(=O)C1CCN(CCOCc2ccccc2)CC1)c1nc(-c2ccc(Cl)c(O)c2)c(-c2ccncc2)[nH]1`, the inhibition in test [1] stood at 1.22%; in test [2], 0.65%; in test [3] it was 2.74%.
The like results for `COc1ccc(CCN(C)CCOc2ccc(NC(=O)COc3ccc4sc5ccccc5c(=O)c4c3)cc2)cc1OC` were, in that order, 3.46%, 4.33% and 1.11%.
The matching figures for `CC(C)COc1ccc(Cl)cc1Cc1ccc(-c2nc3cc(CCN(C)C)ccc3[nH]2)o1`: 2.44%, 4.3% and 3.29%.
On to `OC(c1ccccc1)C1CN(CCC2CC3CCC2C3)CCC1(O)c1ccccc1` (stereo not given), for which the inhibition in test [1] is -0.77%; in test [2] it was -3.69%; in test [3], -3.24%.
For `CCOC(=O)c1ccc(NC(=O)Nc2cccc(-c3ccc(-c4nc5ccccc5[nH]4)cc3)c2)cc1`, the results for the inhibition in test [1], in test [2] and in test [3] were 5.47%, 1.48% and 3.89%, respectively.
For `O=C(NC1CC1)c1ccc(N2CCOc3ccc(Cl)cc32)s1`, the inhibition was 2.19% in test [1], 1% in test [2] and 1.54% in test [3].
The like results for `CCCNC(=O)Nc1ccc(N(C)c2ccnc(NC3CC3)n2)cc1` were, in that order, 7%, 5.59% and 5.87%.
Turning to `CCN(CC)c1ccc2nc(N)nc(N)c2c1Cl`, the inhibition is 5.94% in test [1], 6.11% in test [2] and 4.52% in test [3].
As to `Nc1nc2ccc(S(=O)(=O)Nc3ccc(C(=O)N[C@@H](CCC(=O)O)C(=O)O)c(F)c3)cc2c(=O)[nH]1`, the results for the inhibition in test [1], in test [2] and in test [3] were 0.57%, 1.22% and 1.53%, respectively.
The like results for `N#CC1(c2ccccc2)CCN(c2nc(NCCCN3CCCC3=O)nc(N3CCCC4CCCCC43)n2)CC1` (stereo not given) were, in that order, 2.11%, 2.3% and -0.55%.
The matching figures for `COc1ccc(CNCc2cccc(-c3cccc(-c4nc5cc(F)ccc5[nH]4)c3)c2)cc1`: 2.28%, 0.55% and -0.04%.
Regarding `O=C(Nc1cccc(-c2ccc(-c3nc4cc(C(F)(F)F)ccc4[nH]3)cc2)c1)c1c[nH]cn1`, the inhibition came to 5.73% in test [1], 5.19% in test [2] and 0.52% in test [3].
The matching figures for `C=Cc1sc(CNCCCNc2cc(=O)c3ccccc3[nH]2)c(C)c1Br`: 0.34%, 0.27% and -0.58%.
The matching figures for `CN1CCC(C(=O)N(Cc2ccc(-c3ccc(CNCCc4ccc(S(C)(=O)=O)cc4)cn3)cc2)C2Cc3ccccc3C2)CC1`: 0.67%, -0.29% and -0.85%.
